In ChEMBL document CHEMBL4513216, “Probing the Open Global Health Chemical Diversity Library for Multistage-Active Starting Points for Next-Generation Antimalarials” (ACS Infect Dis, 2020):
The campaign covered roughly 69,000 compounds. About 8,600 (12%) showed an effect of 50% or more. This excerpt belongs to a sample that is enriched for strong results.

Test system: Plasmodium berghei
Test: Screen against P. berghei liver stage (PbLuc), transformed with Luciferase, at 10uM
Type: functional, HepG2
Settings: tested at 10 uM

Structure (SMILES) | INHIBITION
CCn1c(NCC2CCCO2)nc2c(C)nn(C)c2c1=O (stereo not given) | 25.8%
CCCc1ncc(C(=O)N2CCOc3ncccc32)s1 | 63.8%
O=S(=O)(NCC1COc2ccccc2C1)N1CCCCC1 (stereo not given) | -7.71%
CCCS(=O)(=O)N1CCC(c2ccc(OC)cc2)CC1 | 67.8%
c1nc(CN2CCC3(CC2)COCCN3CC2CC2)c[nH]1 | -2.17%
CC(C)CCN1CCN(C(=O)c2ccc(=O)[nH]n2)CC1 | 47%
CCOCCCNC(=O)C(NC(=O)Cc1cccs1)c1ccccc1 (stereo not given) | 34.2%
O=C(C1CCC1)N1CCC(C2CCN(Cc3ccc(Cl)cc3)C2)CC1 (stereo not given) | 55.6%
O=C(NC(CC(F)(F)F)c1ccc(Cl)cc1)c1nc(=O)[nH][nH]1 (stereo not given) | -7.17%
Cc1nc(O)cc(C2CCN(C(=O)c3[nH]nc4c3CC(C)CC4)CC2)n1 (stereo not given) | 9.52%
CN(c1cccnn1)C1CCN(C(=O)Cc2c[nH]c3ccccc23)CC1 | 36.1%
CC(C)C(N)CNS(=O)(=O)Cc1cccc2cccnc12 (stereo not given) | 24.2%
CS(=O)(=O)C1(C(=O)NC2CCc3nccn3C2)CCCC1 (stereo not given) | 74.8%
CCN(CC)S(=O)(=O)N1CCC(c2c(C(N)=O)sc3ccccc23)C1 (stereo not given) | 27.6%
CN(C)C(=O)CO[C@H]1CN(Cc2ccc(F)cc2)[C@@H]2CCCO[C@H]12 | 25.1%
Cn1cc(C[C@H]2[C@H](O)CCN2Cc2ccc(F)cc2)cn1 | 57.9%
O=C(c1ccc(-n2cnnc2)cc1Cl)N1CCCC2(CCNC2)C1 (stereo not given) | 35.1%
Cn1cccc1CN1CCC2(CC1)CN(c1ccccc1)C(=O)CO2 | -19.5%
Cn1nnc2c1CCN(C(=O)C1CCC1)C2COCCN1CCCC1 (stereo not given) | 19.5%
CC(C)c1nnc2n1CCN(Cc1cc(Cl)c3c(c1)OCCO3)C2 | 10.1%
COc1ccc(CN2C[C@H]3C[C@H](CN(C)C)O[C@H]3C2)cc1 | 28.4%
CO[C@H]1CCN(c2nnc(C)s2)C[C@@H]1Cc1ccccc1 | -13.7%

Structure (SMILES) | INHIBITION
O=C([C@H]1COC[C@H]2CN(C3CCCCC3)C[C@H]21)N1CCOCC1 | 31.2%
COCCN1CC(=O)c2sc(NC(C)C)nc2C1 | 39.7%
CCC(C(=O)N(C)Cc1cc(COC)[nH]n1)n1cccn1 (stereo not given) | -29.2%
CC(C)CCN1CCN(CC(=O)Nc2ccc3nsnc3c2)CC1 | 58.3%
CC(=O)N1CCC2(CC1)C(=O)N(c1ccc(C)nc1)CCN2CC(C)C | 60%
Cc1ccc(C(=O)NCCS(=O)(=O)N2CCSCC2)n1C | -28.9%
CC1(C)Cc2nc(C(C)(C)C)ncc2C(NC(=O)C2(N)CC2)C1 (stereo not given) | -10.9%
Cc1ccc(Sc2ccc(CN3CCC4(CC3)NCCNC4=O)o2)cc1 | 66.1%
c1cncc(CN2CCCn3nnc(CN4CCCCC4)c3C2)c1 | 16.8%
CSc1ccc(C2CC(=O)Nc3c2c(=O)[nH]n3C(C)C)cc1 (stereo not given) | 19.8%
Cc1cnc(CC2COCCN(C(=O)CN3CCCCC3)C2)cn1 (stereo not given) | 30.4%
Cc1nnc(NC(=O)N2CCCCC2CCO)s1 (stereo not given) | 44.3%
Cc1cn[nH]c1C1COCCN1Cc1ccsc1 (stereo not given) | 25.15%
Cc1csc(CNc2cnc3c(c2)c(C)nn3C)n1 | 16%
Cc1nc2c(c(NCC(O)C(F)(F)F)n1)CCNCC2 (stereo not given) | 93.2%
CC1CN(c2ccc(C#N)cn2)CCN1c1ccc2nncn2n1 (stereo not given) | -9.69%
Cc1cc(C)nc(NC2CCc3nc(C)nn3C2)n1 (stereo not given) | -12.1%
CCn1cc(NC(=O)NCC(C)N(C)C2CC2)cn1 (stereo not given) | -62.8%
CC1=N[C@@]2(CC[C@@H]3CN(CC(=O)N(C)C)C[C@@H]32)C(=O)N1CC(C)C | -6.32%
N[C@@H]1c2ccccc2C2(CCN(c3cc(C(F)(F)F)ccn3)CC2)[C@H]1O | 58.8%
COc1cccc(OCC(=O)NS(=O)(=O)c2ccc(Br)s2)c1 | 17.5%
CCOc1ccc(C(=O)N2CCN(c3nccn3C)CC2)cc1 | 14.3%

Structure (SMILES) | INHIBITION
O=C(c1ncoc1C1CC1)N1CCCN(CCCc2ccccc2)CC1 | 83.9%
CCN(CC1CCCO1)C(=O)Nc1ccc(OC)c(C)c1 (stereo not given) | -79.7%
Cc1c(CN2CCOCC2)c(O)n(CCc2ccccc2)c(=O)c1C#N | 6%
NC(=O)c1ccc(N2CCN(Cc3c(Cl)cncc3Cl)CC2)nc1 | 30.7%
COCCNC(=O)C1CN(Cc2nccs2)Cc2ccnn2C1 (stereo not given) | 29.9%
Fc1cccc(N2CCCC3(CN(Cc4ccncc4)CCO3)C2)c1 (stereo not given) | 81.3%
CCCn1nccc1NC(=O)CN1CCc2cnc(CC)nc2C1 | 23.6%
CCC(=O)NCC1(O)CCC(C(C)(C)C)CC1 (stereo not given) | -5.92%
O=C(O)c1cc(N2C[C@H](NC(=O)C3CCOCC3)[C@@H](C3CC3)C2)ccn1 | 3.68%
CC(C)n1cc(CN2CCCN(C(=O)c3cccn3C)CC2)cn1 | 34.6%
CN(CC(=O)N1CC(C)(C)[C@](O)(C2CC2)C1)Cc1ccncc1 | 41.5%
O=S(=O)(CCN1CCCC1Cn1cncn1)c1ccccc1 (stereo not given) | -43.6%
c1csc(N2CCCN(Cc3noc(C4CC4)n3)CC2)n1 | 7.67%
CC1CN(C)CCN1C(=O)c1cnn(-c2ccc(Cl)cc2)c1 (stereo not given) | 66.1%
COCCN1C[C@@H]2[C@@H](OC)CCN(C(=O)c3cccc(OC)c3)[C@@H]2C1 | 11.6%
CC(C)n1cc(CN2CCCN(C(=O)c3ccc[nH]3)CC2)cn1 | 52.1%
Cn1c(=O)oc2ccc(S(=O)(=O)N3CCC(c4ccccc4)C3)cc21 (stereo not given) | -5.26%
O=C(NCCSC1CCCC1)c1cnccn1 | 4.41%
Cc1cc(C(=O)NCCC2CN(C)CCO2)c2cccc(C)c2n1 (stereo not given) | 45.9%
O=S(=O)(c1ccccc1)N1CCC2(CCCN2CC2CCCC2)C1 (stereo not given) | 71.1%
O=C(NCc1csc(Br)c1)N1CCOCC1 | -6.865%
